We go through 39 compounds from PubChem BioAssay (Tox21).

Inconclusive results are not listed. Values without a mark were called inactive. Calls of active or inactive are those of the source. Calls come from the whole dose curve; as a rule, active = well fitted cell-killing curve with a large enough effect in the repeat runs; inconclusive = weak or mixed curves, or effect the other way; inactive = flat fitted curve, though single readings scatter.
% is set by controls: 0 for no effect and ±100 for the full control effect.

This assay is described as follows: cAMP Responsive Elements (CRE) small molecule agonists, cell-based qHTS assay: qHTS cell viability counter screen (AID 2060914). Note: nearly all actives have a fitted effect of over 50% in size. The following applies: CRE-bla HEK293T viability, CellTiter-Glo luminescence, 5 h; series mostly up to 92.4 µM; activity change, negative = cytotoxicity: at the top concentration. The essentials: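 CRE-bla HEK293T cells in 10% dialyzed FBS medium were exposed to compounds for 3 h at 37C after 18 h plating. CellTiter-Glo was then added in the same wells, and luminescence was read after 30 min at room temperature.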
A general note: Quantitative high-throughput screening tests each substance at several concentrations.
For `COc1cc(C=O)ccc1O`, the Potency result was “inactive”.

`CCOC(=N)CC(=O)OCC`: the “activity change, negative = cytotoxicity” value was -1.03%.

On to `CC(CCl)OP(=O)(OC(C)CCl)OC(C)CCl` (centres undefined), for which the Potency result is “inactive”.

For `OCCCCl`, the “activity change, negative = cytotoxicity” value was 9.03%.

Take `CCOC(=O)/C=C\C(=O)OCC`: the Potency entry is “inactive”.

For the compound `CCC(C)COC(C)=O` (centres undefined), the “activity change, negative = cytotoxicity” value was 2.81%.

Regarding `CC(C)OCCO`, the “activity change, negative = cytotoxicity” value was 0.35%.

As to `CCNC(=O)[C@@H]1CCCN1C(=O)[C@H](CCCN=C(N)N)NC(=O)[C@H](CC(C)C)NC(=O)CNC(=O)[C@H](Cc1ccc(O)cc1)NC(=O)[C@H](CO)NC(=O)[C@H](Cc1c[nH]c2ccccc12)NC(=O)[C@H](Cc1cnc[nH]1)NC(=O)[C@@H]1CCC(=O)N1`, the “activity change, negative = cytotoxicity” value is 1.6% [at 42.5 µM].

For the compound `Nc1ncnc2c1ncn2[C@@H]1O[C@H](CO)[C@@H](O)[C@H]1O`, the “activity change, negative = cytotoxicity” value was -0.335% [at 42.5 µM].

As for `BrC(Br)C(Br)Br`, the “activity change, negative = cytotoxicity” value is 2.02%.

Consider `CCCCN`, for which the “activity change, negative = cytotoxicity” value is 5.28% [at 42.5 µM].

Take `CC(=O)OC(C)(C)C1CC=C(C)CC1` (centres undefined): the Potency result is “inactive”.

On to `C1CCC(SSC2CCCCC2)CC1`, for which the “activity change, negative = cytotoxicity” value was 9.15%.

Consider `O=C(O)c1ccccc1S`, for which the “activity change, negative = cytotoxicity” value was 5.83% [at 42.5 µM].

For `Clc1nnc(Cl)c2ccccc12`, the “activity change, negative = cytotoxicity” value is -15%.

Regarding `CC(C)(O)Cc1ccccc1`, the “activity change, negative = cytotoxicity” value is 2.67%.

`Nc1ccc(F)cc1`: the “activity change, negative = cytotoxicity” value is -15.2%.

On to `C[N+]1(C)CCC(OC(=O)C(O)(c2ccccc2)C2CCCC2)C1` (centres undefined), for which the “activity change, negative = cytotoxicity” value is 4.92% [at 42.5 µM].

Take `CCN(CC)c1ccc2c(-c3ccccc3C(=O)O)c3ccc(=[N+](CC)CC)cc-3oc2c1`: the “activity change, negative = cytotoxicity” value was 2.88%.

With `O=C1O[C@H]([C@@H](O)CO)C(O)=C1O`, the Potency result was “inactive”.

For `C1COCCO1`, the “activity change, negative = cytotoxicity” value is -10.9%.

Turning to `Cc1ccc(C(C)c2ccc(C)c(C)c2)cc1C`, the “activity change, negative = cytotoxicity” value is -8.37%.

Consider `N[C@@H](CSSC[C@H](N)C(=O)O)C(=O)O`, for which the activity change, negative = cytotoxicity was 11.2% [at 0.349 µM].

Consider `Cc1ccccc1C`, for which the “activity change, negative = cytotoxicity” value is 1.1%.

Consider `CCN1CCCC1CN` (centres undefined), for which the “activity change, negative = cytotoxicity” value is -2.77% [at 42.5 µM].

`NC(=O)c1ncn([C@@H]2O[C@H](CO)[C@@H](O)[C@H]2O)n1`: the Potency entry was “inactive”.

Take `CC(C)CCCCCCOC(=O)c1ccc(C(=O)OCCCCCCC(C)C)c(C(=O)OCCCCCCC(C)C)c1`: the “activity change, negative = cytotoxicity” value was -7%.

With `O=C1OC(=O)c2cc(Oc3ccc4c(c3)C(=O)OC4=O)ccc21`, the “activity change, negative = cytotoxicity” value is 5.49%.

Turning to `CCn1c(=O)c2c(nc(/C=C/c3ccc(OC)c(OC)c3)n2C)n(CC)c1=O`, the “activity change, negative = cytotoxicity” value is -0.803% [at 42.5 µM].

As for `NC(=O)c1ccncc1`, the “activity change, negative = cytotoxicity” value was -13.4%.

As for `C/C=C/C=C/CCCCCCCO`, the “activity change, negative = cytotoxicity” value was 5.93%.

Turning to `NC1=NCC2c3ccccc3Cc3ccccc3N12` (centres undefined), the “activity change, negative = cytotoxicity” value is -15.3% [at 42.5 µM].

As to `Cc1ccc(S(N)(=O)=O)cc1`, the Potency entry was “inactive”.

Consider `CC(=O)CC(=O)OC(C)(C)C`, for which the “activity change, negative = cytotoxicity” value is -0.123%.

As to `CO[Si](CCCCl)(OC)OC`, the “activity change, negative = cytotoxicity” value was 3.28%.

On to `CC(C=O)Cc1ccc(C(C)(C)C)cc1` (centres undefined), for which the Potency entry was “inactive”.

In the case of `CC(=O)NC(Cc1ccccc1)C(=O)O` (centres undefined), the “activity change, negative = cytotoxicity” value is 7.02% [at 42.5 µM].

`CCC(C)c1ccccc1` (centres undefined): the “activity change, negative = cytotoxicity” value was 1.2%.

With `Cc1cc(O)cc(C)c1Cl`, the Potency result is “inactive”.
